# High-throughput results: PubChem, National Center for Advancing Translational Sciences (NCATS)
# TDP1 cell CPT – qHTS for Inhibitors of human tyrosyl-DNA phosphodiesterase 1 (TDP1): qHTS in cells in presence of CPT | chicken DT40 Tdp1-/-;hTDP1 cells + 20 nM CPT, ATP luminescence, 48 h | Potency, µM (highest dose often 46.2 µM), for the others: at the top dose activity change, negative = growth inhibition, usual class: inhibitors | 12% of 420,000 active | AID 686979, 2013; also: % is scaled to controls: 0 for no effect and ±100 for the full control effect; nearly all actives have a fitted effect of over 55% in size
#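 Chicken DT40 Tdp1-/- cells complemented with human TDP1, 400 cells/well, exposed to compounds plus 20 nM camptothecin for at least 48 h at 37 C; viability read as ATP content by CellTiter-Glo luminescence.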
# TDP1 cell noCPT – qHTS for Inhibitors of human tyrosyl-DNA phosphodiesterase 1 (TDP1): qHTS in cells in absence of CPT; DT40 Tdp1-/- hTDP1 cells, no CPT, ATP luminescence, 48 h; Potency, µM (highest dose often 46.2 µM), for inactives: at the top dose activity change, negative = growth inhibition, hits mostly inhibitors; 15% of 420,000 active; also: % is scaled to controls: 0 for no effect and ±100 for the full control effect; nearly all actives have a fitted effect of over 55% in size
#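 Luminescent ATP content (CellTiter-Glo) served as the growth readout. Knockout chicken DT40 cells expressing human TDP1 were exposed to compounds without camptothecin for a minimum 48 hr at 37 °C.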
# TDP1 inh – qHTS Assay for Inhibitors of Tyrosyl-DNA Phosphodiesterase (TDP1); Tyrosyl-DNA phosphodiesterase 1 (Homo sapiens), Q9NUW8; recombinant TDP1, AlphaScreen DNA substrate cleavage; Potency, µM (doses to about 130 µM), inactives show at the top dose activity change, negative = inhibition, usual class: inhibitors; 0.28% of 350,000 active; AID 485290, 2010; also: % is scaled to controls: 0 for no effect and ±100 for the full control effect; nearly all actives have a fitted effect of over 40% in size
#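 AlphaScreen read-out: signal falls as enzyme removes the 3' tyrosine-FITC from a 5'-biotinylated DNA oligo (15 nM, 5 min, RT). Enzyme was E. coli-made recombinant Tdp1 at 1 nM, exposed to compound for 15 min beforehand; beads 10 ug/ml, 10 min.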
# ClpP mod – qHTS Assay for Activators of ClpP. AID 651965, 2013. 1.9% of 340,000 active. Potency, µM (doses to about 57.5 µM), for the others: at the highest dose activity change, negative = active. ATP-dependent Clp protease proteolytic subunit (Bacillus subtilis (strain 168)), P80244. purified B. subtilis ClpP, FRET peptide cleavage, 20 min; active = well fitted falling curve with a large enough effect; inconclusive = small, poorly fitted or top-dose-only effect; inactive = no such curve, though single readings can be large or run the other way; also: the source files actives as falling curves though it sought activators and does not explain the sign; nearly all actives have a fitted effect of over 65% in size
# Target sequence (P80244 whole entry, looked up): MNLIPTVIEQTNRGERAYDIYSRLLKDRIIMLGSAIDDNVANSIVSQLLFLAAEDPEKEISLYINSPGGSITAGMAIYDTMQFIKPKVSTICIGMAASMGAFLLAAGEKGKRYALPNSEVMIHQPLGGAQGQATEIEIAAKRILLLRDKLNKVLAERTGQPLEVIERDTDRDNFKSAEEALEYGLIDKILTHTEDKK
#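 FRET quenching reversal measured ClpP activation: 10 microg/mL B. subtilis ClpP at pH 8 with the FRET-FV decapeptide, read at 430 nm after 320 nm excitation. The 20-min minus 0-min signal was scaled between DMSO/no-enzyme wells and ADEP (5.8 microM final).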
# * = called active by the depositor; ? = inconclusive; . = not tested or not shown; ! = a repeat was not active; [ ] = remark or other dose. Hits are enriched below; roughly 17% of the tested compounds scored in any of these assays. Unless noted, calls follow the shape of the dose curve; as a rule, active = well fitted curve in the direction sought with a large enough effect; inconclusive = small, poorly fitted or top-dose-only effect, or another doubt; inactive = no such curve, though single readings can be large; an effect the other way counts as inactive or inconclusive. Potency is read from the fitted curve at half-maximal effect.
SMILES,TDP1 cell CPT,TDP1 cell noCPT,TDP1 inh,ClpP mod
Cc1cc(OCc2nn[nH]n2)c2c(C)c(Cc3ccccc3)c(=O)oc2c1,1%,-17%,3%,32µM*
CCOC(=O)CN1C(=O)N[C@@H](CCc2ccccc2)C(C(C)=O)=C1C,-2%,-18%,10%[12.3 µM],0%
O=C(COC(=O)c1cc2ccccc2oc1=O)c1cccc([N+](=O)[O-])c1,-8%,-20%,1%,32µM*
CN(C)c1ccc(/C=N/NC(=O)CNC(=O)c2ccco2)cc1,2%,-12%,2%,.
CCOC(=O)c1ccc2nc(NC(=O)c3ccco3)sc2c1,?,?,3%,?
CC(NC(=O)CCc1ccccc1)c1cc2c(cc1Cl)OCCO2 (stereo unspecified),15µM*,?,3%,-2%
O=C(NCN1CCN(c2ccccc2F)CC1)c1ccccc1,-14%,-1%,4%,1%
CCOC(=O)c1ccc(NC(=O)CC2C(=O)N(c3cccc(C)c3)C(=O)N2CCOC)cc1 (stereo unspecified),?,?,4%,1%
NC(=O)CC(NC(=O)Cc1ccc(Br)cc1)c1ccc(N2CCC(Cc3ccccc3)CC2)c([N+](=O)[O-])c1 (stereo unspecified),?,23µM*,4%,-1%
CC(=Nc1ccccc1N)c1c(C)cc(=O)n(O)c1O,.,.,15%,.
CCOc1ccc(-c2cncc3nccn23)cc1,-22%,-26%,.,5%
CC(NC(=O)OCc1ccccc1)C(=O)NCC(=O)NC(Cc1ccc(OC(C)(C)C)cc1)C(=O)OC(C)(C)C (stereo unspecified),21µM*,12µM*,4%,1%
COc1ccc(C2c3c(-c4ccccc4O)n[nH]c3C(=O)N2CCc2ccccc2)cc1 (stereo unspecified),?,16µM*,2%,-9%
CCCOc1ccc(CNC(=O)CCCn2ncn3c(cc4sc(CC)cc43)c2=O)cc1,-28%,?,0%,-5%
O=C(c1cn(-c2ccccc2)nc1-c1cccs1)N1CCN(c2ccccc2)CC1,7.3µM*,7.3µM*,7%,?
CSc1ccc(NC(=O)C2(C)CCN2C(=O)C2(c3ccccc3)CC2)cc1 (stereo unspecified),18µM*,?,.,0%
O=C(O)C(Cc1ccc(Cl)cc1)NS(=O)(=O)c1ccc(Cl)cc1 (stereo unspecified),7%,24%,.,.
CC(C)CN(C(=O)COC(=O)c1ccccc1NCc1ccco1)c1c(N)n(Cc2ccccc2)c(=O)[nH]c1=O,?,-24%,-1%,28µM*
COc1cccc(C(=O)NC2CC(=O)N(c3ccc4c(c3)OCCO4)C2)c1OC (stereo unspecified),-9%,-10%,0%,-4%
COc1ccc(C(=O)C[n+]2ccccc2C)cc1,16µM*,21µM*,3%,1%
COc1ccc(NC(=O)C(C)Sc2cc(-c3ccccc3)nc(C)n2)cc1Cl (stereo unspecified),21µM*,21µM*,-6%,1%
CCSc1nnc(NC(=O)C(C)(C(F)(F)F)C(F)(F)F)s1,23µM*,18µM*,7%,0%
COc1ccc(/C=C\C(=O)c2c(O)ccc3c(C)cc(=O)oc23)cc1OC,16µM*,23µM*,7%,1%
COc1ccc(NC(=O)C(C2CC2)n2c(=O)c(-c3ccccc3)nc3ccccc32)cc1 (stereo unspecified),?,15µM*,.,-11%
COc1cc(C(O)c2nc(-c3csc4ccccc34)cs2)ccc1F (stereo unspecified),?,18µM*,.,-2%
SMILES,TDP1 cell CPT,TDP1 cell noCPT,TDP1 inh,ClpP mod
CCN(CC)S(=O)(=O)c1ccc2c(c1)C(=NO)c1cc(S(=O)(=O)N(CC)CC)ccc1-2,2.3µM*,2.3µM*,0%,157%
CCOCCCNC(=O)c1ccc(CN2CCc3ccccc3C2)cc1,?,?,.,-1%
Cc1ccc(-c2nnc(Nc3ccc(O)cc3)c3ccccc23)cc1S(=O)(=O)NCC1CCCO1 (stereo unspecified),?,23µM*,.,-1%
Cc1cc(Br)ccc1NC(=O)CSc1c2c(nc3ccccc13)CCC2,15µM*,12µM*,2%,-3%
Nc1ccccc1-n1c(=O)n(Cc2ccccc2F)c(=O)c2[nH]cnc21,?,21µM*,.,0%
CCCCn1c(N)c(N(CC)C(=O)c2c(C)noc2C)c(=O)[nH]c1=O,6%,2%,1%,.
CC(=O)Nc1ccn(C2CC3OCC(NC(=O)C4CCCN4C(=O)OC(C)(C)C)C3O2)c(=O)n1 (stereo unspecified),.,.,8%,.
CCOC(=O)Cn1c(-c2cccnc2Cl)nc2cc(Cl)c(Cl)cc21,-18%,-10%,5%,-23%
CCc1ccc(NC(=O)c2ccc3c(=O)n4nc(Nc5ccccc5C)sc4nc3c2)cc1,23µM*,13µM*,-3%,-6%
COc1cccc(/C=C/c2nc(C#N)c(NCCc3ccc(OC)c(OC)c3)o2)c1,?,-87%,7%,4%
CCN1C(=O)C(CC(=O)Nc2ccc(OC)cc2)N(CCc2ccc(F)cc2)C1=S (stereo unspecified),21µM*,16µM*,6%,11µM*
CN(C)c1ccc(C(=O)N/N=C/c2cc(Br)cc(Br)c2O)cc1,6.5µM*,12µM*,.,.
C=CCSc1nnc(-c2ccncc2)n1-c1ccc(OCC)cc1,-9%,-14%,3%,0%
CC1=C(CC(=O)NCC(=O)NCC(=O)O)c2cc(F)ccc2/C1=C/c1ccc(S(C)=O)cc1 (stereo unspecified),3%,6%,.,.
COc1ccc(Cl)cc1C(=O)Nc1ccc(NC(C)=O)cc1,1%,1%,0%,.
O=[N+]([O-])c1cccc2ccc(/C=C/c3cccc(Br)c3)nc12,-7%,?,-3%,?
Cc1ccc(OCC(=O)Nc2ccc(C)c(S(=O)(=O)N3CCCCCC3)c2)c([N+](=O)[O-])n1,?,?,7%,-1%
CC(Cc1cccnc1)NC(=O)c1cc(COc2ccc(F)cc2F)on1 (stereo unspecified),16µM*,21µM*,3%,1%
COc1ccc(/C=N/NC(=O)c2ccoc2C)cc1CN1CCN(c2ccc(F)cc2)CC1,?,15µM*,.,0%
CCCCC(CCc1ccccn1)C(=O)c1ccccc1 (stereo unspecified),23µM*,?,.,-2%
CC(=O)Nc1sc2c(c1C#N)CCC2,-1%,-6%,9%,.
